In PubChem BioAssay AID1159580 (chemical genetic matrix, 2015):
Where “and” joins values, the source holds several entries; their conditions need not be identical. Identical values can stand only once. Screen size: about 5,500 compounds; about 2,000 (36%) were called active. Inconclusive results (about 18%) are left out. Cut-off read from the data, not from the text of the source: active = normalized growth mostly below about 0.91 (no sharp cut-off); inconclusive = no clear call, values can overlap the other calls; inactive = mostly above about 0.92. The list shows a part of the results.

Test: chemical genetic growth profiling, strain panel (AID 1159580);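 note: tested at 20 µM; growth read once vehicle control cultures reached saturation at 30 °C; 1 = growth at the plate median or of vehicle wells; lower values mean less growth of the strain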
Settings: growth OD

Measured: normalized growth

CC(C)[N+](C)(CCOC(=O)C1c2ccccc2Oc2ccccc21)C(C)C
inactive: S. cerevisiae deletion strains, locus YJR075W, strain HOC1, active compounds read low 1.02 | S. cerevisiae deletion strains, locus YKL009W, strain mrt4, active compounds read low 1.02 | S. cerevisiae deletion strains, locus YKL068W, active compounds read low 1.01 | S. cerevisiae deletion strains, locus YKL085W, strain MDH1 (second series), active compounds read low 1.01 | S. cerevisiae deletion strains, locus YKL085W, strain MDH1, active compounds read low 1.01 | S. cerevisiae deletion strains, locus YKL160W, strain elf1, active compounds read low 1.04 | S. cerevisiae deletion strains, locus YKL190W, strain CNB1, active compounds read low 1.02 | S. cerevisiae deletion strains, locus YKR001C, strain vps1, active compounds read low 1.01 | S. cerevisiae deletion strains, locus YKR026C, strain gcn3, active compounds read low 0.997 | S. cerevisiae deletion strains, locus YKR091W, strain srl3, active compounds read low 0.994 | S. cerevisiae deletion strains, locus YLL001W, strain dnm1, active compounds read low 1.01 | S. cerevisiae deletion strains, locus YLL026W, active compounds read low 1.02 | S. cerevisiae deletion strains, locus YLL041C, strain sdh2, active compounds read low 1 | S. cerevisiae deletion strains, locus YLR027C, strain aat2, active compounds read low 1 | S. cerevisiae deletion strains, locus YLR039C, strain RIC1, active compounds read low 1.05 | S. cerevisiae deletion strains, locus YLR058C, strain SHM2, active compounds read low 1.01 | S. cerevisiae deletion strains, locus YLR102C, strain apc9, active compounds read low 1 | S. cerevisiae deletion strains, locus YLR113W, strain HOG1, active compounds read low 1.02 | S. cerevisiae deletion strains, locus YLR221C, strain rsa3, active compounds read low 0.996 | S. cerevisiae deletion strains, locus YLR258W, strain gsy2, active compounds read low 1.02 | S. cerevisiae deletion strains, locus YLR262C, strain YPT6 (second series), active compounds read low 1 | S. cerevisiae deletion strains, locus YLR262C, strain YPT6, active compounds read low 1.07 | S. cerevisiae deletion strains, locus YLR268W, strain sec22, active compounds read low 1.02 | S. cerevisiae deletion strains, locus YLR320W, strain mms22, active compounds read low 0.985 | S. cerevisiae deletion strains, locus YLR330W, strain CHS5, active compounds read low 1 | S. cerevisiae deletion strains, locus YLR342W, strain FKS1 (second series), active compounds read low 1.02 | S. cerevisiae deletion strains, locus YLR342W, strain FKS1, active compounds read low 1.02 | S. cerevisiae deletion strains, locus YLR357W, strain rsc2, active compounds read low 1.02 | S. cerevisiae deletion strains, locus YLR370C, strain arc18, active compounds read low 1.01 | S. cerevisiae deletion strains, locus YLR371W, strain rom2, active compounds read low 1.01 | S. cerevisiae deletion strains, locus YLR384C, strain iki3, active compounds read low 1.02 | S. cerevisiae deletion strains, locus YLR418C, strain cdc73, active compounds read low 1.02 | S. cerevisiae deletion strains, locus YML016C, strain PPZ1, active compounds read low 1 | S. cerevisiae deletion strains, locus YML032C, strain rad52, active compounds read low 1.01 | S. cerevisiae deletion strains, locus YML120C, strain ndi1, active compounds read low 1.01 | S. cerevisiae deletion strains, locus YML124C, strain tub3, active compounds read low 1.01 | S. cerevisiae deletion strains, locus YMR058W, strain fet3, active compounds read low 1 | S. cerevisiae deletion strains, locus YMR078C, strain ctf18, active compounds read low 1 | S. cerevisiae deletion strains, locus YMR125W, strain sto1, active compounds read low 1 | S. cerevisiae deletion strains, locus YMR129W, active compounds read low 1.01 | S. cerevisiae deletion strains, locus YMR205C, strain PFK2, active compounds read low 0.998 | S. cerevisiae deletion strains, locus YMR223W, strain ubp8, active compounds read low 0.994 | S. cerevisiae deletion strains, locus YMR231W, strain pep5, active compounds read low 1.01 | S. cerevisiae deletion strains, locus YMR307W, strain GAS1, active compounds read low 1.01 and 1.02 | S. cerevisiae deletion strains, locus YNL067W, strain RPL9B, active compounds read low 1.01 | S. cerevisiae deletion strains, locus YNL071W, strain lat1, active compounds read low 1.01 | S. cerevisiae deletion strains, locus YNL128W, strain TEP1, active compounds read low 1.02 | S. cerevisiae deletion strains, locus YNL153C, strain GIM3, active compounds read low 1.01 and 0.989 | S. cerevisiae deletion strains, locus YNL175C, strain NOP13, active compounds read low 1.02 | S. cerevisiae deletion strains, locus YNL183C, strain NPR1, active compounds read low 0.971 | S. cerevisiae deletion strains, locus YNL197C, strain WHI3, active compounds read low 0.999 | S. cerevisiae deletion strains, locus YNL209W, strain ssb2, active compounds read low 1.01 | S. cerevisiae deletion strains, locus YNL224C, strain SQS1, active compounds read low 1 | S. cerevisiae deletion strains, locus YNL233W, strain BNI4, active compounds read low 1.01 | S. cerevisiae deletion strains, locus YNL248C, strain rpa49, active compounds read low 1.04 | S. cerevisiae deletion strains, locus YNL250W, strain rad50, active compounds read low 1.02 | S. cerevisiae deletion strains, locus YNL271C, strain bni1, active compounds read low 1.01 | S. cerevisiae deletion strains, locus YNL298W, strain CLA4, active compounds read low 1.03 | S. cerevisiae deletion strains, locus YNL307C, strain MCK1, active compounds read low 1 | S. cerevisiae deletion strains, locus YNL322C, strain KRE1 (second series), active compounds read low 1.02 | S. cerevisiae deletion strains, locus YNR049C, strain mso1, active compounds read low 1.01 | S. cerevisiae deletion strains, locus YNR052C, strain pop2, active compounds read low 1.01 | S. cerevisiae deletion strains, locus YOL006C, strain TOP1, active compounds read low 1 | S. cerevisiae deletion strains, locus YOL012C, strain htz1 0.959 | S. cerevisiae deletion strains, locus YOL147C, strain pex11, active compounds read low 1.01 | S. cerevisiae deletion strains, locus YOR001W, strain rrp6, active compounds read low 0.976 | S. cerevisiae deletion strains, locus YOR061W, strain CKA2, active compounds read low 1.01 | S. cerevisiae deletion strains, locus YOR069W, strain VPS5, active compounds read low 1 | S. cerevisiae deletion strains, locus YOR070C, strain gyp1, active compounds read low 1.01 | S. cerevisiae deletion strains, locus YOR080W, strain dia2, active compounds read low 1.01 | S. cerevisiae deletion strains, locus YOR083W, strain WHI5 (second series), active compounds read low 1.01 | S. cerevisiae deletion strains, locus YOR083W, strain WHI5, active compounds read low 0.979 | S. cerevisiae deletion strains, locus YOR106W, strain vam3, active compounds read low 1.03 | S. cerevisiae deletion strains, locus YOR136W, strain idh2, active compounds read low 1 | S. cerevisiae deletion strains, locus YOR144C, strain elg1, active compounds read low 1 | S. cerevisiae deletion strains, locus YOR184W, strain ser1, active compounds read low 1.01 | S. cerevisiae deletion strains, locus YOR231W, strain MKK1, active compounds read low 0.991 | S. cerevisiae deletion strains, locus YOR265W, strain rbl2, active compounds read low 1 | S. cerevisiae deletion strains, locus YOR270C, strain vph1, active compounds read low 1.04 | S. cerevisiae deletion strains, locus YOR290C, strain snf2, active compounds read low 1.02 | S. cerevisiae deletion strains, locus YOR316C, strain cot1, active compounds read low 1.01 | S. cerevisiae deletion strains, locus YPL051W, strain arl3, active compounds read low 1.02 | S. cerevisiae deletion strains, locus YPL055C, strain LGE1, active compounds read low 1.01 | S. cerevisiae deletion strains, locus YPL078C, strain atp4, active compounds read low 1.02 | S. cerevisiae deletion strains, locus YPL106C, strain sse1, active compounds read low 1.01 | S. cerevisiae deletion strains, locus YPL240C, strain hsp82, active compounds read low 1.01 | S. cerevisiae deletion strains, locus YPL241C, strain CIN2, active compounds read low 1.01 | S. cerevisiae deletion strains, locus YPL256C, strain CLN2, active compounds read low 1.06 | S. cerevisiae deletion strains, locus YPR119W, strain clb2, active compounds read low 0.996 | S. cerevisiae deletion strains, locus YPR141C, strain kar3, active compounds read low 1.01 | S. cerevisiae deletion strains, locus YPR163C, strain tif3, active compounds read low 1 | S. cerevisiae deletion strains, locus YPR167C, strain met16, active compounds read low 1 | S. cerevisiae deletion strains, strain wtn01, active compounds read low 1.01 | S. cerevisiae strains, strain wild type, active compounds read low 1
